# IP6K1 inhibitor: Primary qHTS assay for small molecule inhibitors of Inositol hexaphosphate kinase 1 (IP6K1); activity change, % (series mostly up to about 58 µM); Inositol hexakisphosphate kinase 1 (Homo sapiens), Q92551; IP6K1 kinase, ADP-Glo luminescence, 2 h; stronger effect = lower value; AID 1645851, 2021; hit rate 0.81% among 140,000; in the data active = activity change below about -25%; note: % is set by controls: 0 for no effect and ±100 for the full control effect
#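 ADP-Glo luminescence measures ADP made by human IP6K1 during a 2 h RT reaction with ATP/IP6 (mix at 1.3 mM/130 uM); top library doses 57.5 and 19.1 uM final.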
# KDM5B inhibitor: Primary screen for KDM5B Histone Demethylases FDH-coupled qHTS; Lysine-specific demethylase 5B (Homo sapiens), Q9UGL1; KDM5B demethylase, FDH-coupled NADH fluorescence (FDH is formaldehyde dehydrogenase); Potency, µM (doses to about 57.7 µM), usual class: inhibitors; hit rate 2.6% among 220,000; active = well fitted inhibition curve with a large enough effect; inconclusive = small, poorly fitted or top-dose-only effect; inactive = no such curve, though single readings can be large or run the other way; note: potency is the fitted concentration of half-maximal effect; 0% is about no effect; nearly all actives have a fitted effect of over 70% in size
# Target sequence (Q9UGL1 whole entry, looked up): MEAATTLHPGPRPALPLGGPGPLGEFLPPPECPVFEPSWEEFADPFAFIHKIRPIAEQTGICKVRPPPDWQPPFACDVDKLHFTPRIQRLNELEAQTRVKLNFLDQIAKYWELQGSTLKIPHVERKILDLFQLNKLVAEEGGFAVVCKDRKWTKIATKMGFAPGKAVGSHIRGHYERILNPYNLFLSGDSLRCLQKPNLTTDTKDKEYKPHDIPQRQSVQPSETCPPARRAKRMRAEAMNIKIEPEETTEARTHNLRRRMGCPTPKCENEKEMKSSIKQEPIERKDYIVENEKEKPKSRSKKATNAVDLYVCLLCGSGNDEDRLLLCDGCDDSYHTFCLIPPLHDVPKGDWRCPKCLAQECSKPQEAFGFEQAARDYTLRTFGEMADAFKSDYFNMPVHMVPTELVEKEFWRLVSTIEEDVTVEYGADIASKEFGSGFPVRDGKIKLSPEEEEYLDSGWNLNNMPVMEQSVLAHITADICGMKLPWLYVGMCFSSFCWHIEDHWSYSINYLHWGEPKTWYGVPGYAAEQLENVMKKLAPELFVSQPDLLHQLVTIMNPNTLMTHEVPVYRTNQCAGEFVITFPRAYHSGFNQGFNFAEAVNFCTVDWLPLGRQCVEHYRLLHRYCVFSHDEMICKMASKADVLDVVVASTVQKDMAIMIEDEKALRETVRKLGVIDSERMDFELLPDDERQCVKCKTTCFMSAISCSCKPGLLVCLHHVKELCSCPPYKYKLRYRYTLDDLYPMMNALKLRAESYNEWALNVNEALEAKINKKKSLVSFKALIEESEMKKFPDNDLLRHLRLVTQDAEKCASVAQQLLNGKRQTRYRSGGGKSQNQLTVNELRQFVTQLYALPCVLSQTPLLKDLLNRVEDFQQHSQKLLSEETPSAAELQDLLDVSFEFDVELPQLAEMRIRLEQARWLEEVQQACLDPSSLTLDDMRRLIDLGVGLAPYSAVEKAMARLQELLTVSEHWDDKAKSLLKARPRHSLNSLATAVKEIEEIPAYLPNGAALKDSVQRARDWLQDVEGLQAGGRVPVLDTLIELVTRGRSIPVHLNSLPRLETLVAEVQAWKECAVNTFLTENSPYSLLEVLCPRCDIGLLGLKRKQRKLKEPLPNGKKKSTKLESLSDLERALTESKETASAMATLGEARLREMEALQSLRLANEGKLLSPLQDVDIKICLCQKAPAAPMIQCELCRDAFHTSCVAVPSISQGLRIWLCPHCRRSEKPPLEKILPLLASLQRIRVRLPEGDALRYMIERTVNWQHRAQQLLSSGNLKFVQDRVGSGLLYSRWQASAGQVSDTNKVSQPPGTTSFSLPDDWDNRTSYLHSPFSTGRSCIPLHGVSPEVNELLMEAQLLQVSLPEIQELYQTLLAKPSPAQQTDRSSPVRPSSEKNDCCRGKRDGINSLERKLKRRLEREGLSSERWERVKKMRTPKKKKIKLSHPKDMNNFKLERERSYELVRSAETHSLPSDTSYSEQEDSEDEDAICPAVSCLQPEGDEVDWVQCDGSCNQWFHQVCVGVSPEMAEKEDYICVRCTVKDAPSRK
#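 Inhibition is measured as reduced NADH fluorescence generation from FDH coupling to formaldehyde release. Truncated KDM5BΔAP at 200 nM final acts on H3K4me3 peptide (12.5 µM in substrate mix) in pH 7.5 HEPES buffer with Tween-20, 30 min, room temperature.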
# * = called active by the depositor; i = inactive; ? = inconclusive; . = no result given; ! = a repeat was not active. This is a sample that favours compounds with a hit; in the whole collection about 2.7% have one here.
SMILES,IP6K1 inhibitor,KDM5B inhibitor
CC(C)CNC(=O)c1ccc2c(c1)C1(CCN(C)C1)CN2CC1CC1 (configuration not stated),2.2,35.5µM*
O=C1CN(C(=O)Cc2c[nH]c3ncc(-c4ccccc4)cc23)CCN1,-5.1,39.8µM*
CN(C)CCOc1ccccc1-c1ccc(C#N)cc1,8.5,31.6µM*
O=C1CCC(C(=O)N2CCc3nc(-c4cccc(F)c4)[nH]c3C2)NC(=O)N1 (configuration not stated),20.7,22.4µM*
O=C1CO[C@H]2CN(c3ncccn3)C[C@H]2N1Cc1ccccc1,3.2,35.5µM*
COc1cc(SC)ccc1C(=O)N[C@H]1C[C@H]2C(=O)Nc3ccc(-c4ccc5c(c4)OCO5)cc3C(=O)N2C1,-0.7,31.6µM*
Cc1nn(C(=O)CCC(=O)N2CCc3nc4cc[nH]n4c(=O)c3C2)c2ccccc12,0.0,?
O=C(N[C@H](Cc1ccncc1)C1CC(O)C1)c1cccn2cnnc12 (some centres not stated),-8.4,22.4µM*
Cc1ccc(NC(=O)Nc2ccccc2)c(=O)n1CC(=O)N1CCN(c2ccccc2)CC1,-5.9,28.2µM*
CCc1cc(CC)n(-c2nc3c(c(=O)n(Cc4ccc(F)cc4)c(=O)n3C)n2C)n1,.,i
COc1ccc(F)cc1-c1ccc(CN2CCC(NC(=O)c3ccccc3Cl)C2)cc1 (configuration not stated),5.6,.
O=S(=O)(c1ccccc1)c1nnn2c1nc(N1CCCCC1)c1ccccc12,-4.1,?
CC(C)CNC(=O)c1ccc2nnc(Cc3ccc(Cl)cc3)n2c1,-11.1,.
O=C(c1cc(F)cc(Cl)c1)N1CCc2nc(-c3cccc(F)c3)[nH]c2C1,7.7,i
C=CC[C@H]1CC(C)=C[C@H](CC=C)N1Cc1ccc(CN(C)S(C)(=O)=O)o1,2.6,14.1µM*
CCC(C)NC(=O)c1cc(-c2cccc(OC)c2)nc2c1cnn2C (configuration not stated),-4.5,.
Cc1noc(-c2ccn3c(CNC(=O)CCC4CCCC4)nnc3c2)n1,0.7,22.4µM*
COc1cccc(Nc2cc(C(=O)NCc3cccnc3)c3c(c2)ncn3C)c1,5.9,?
COc1cccc(-c2cc(C(=O)N3CCC(c4ccccc4)CC3)c3cnn(C)c3n2)c1,-8.4,.
Cn1nc(C2CCCNC2)c2c(C(=O)NCC(F)(F)F)cc(C3CC3)nc21 (configuration not stated),4.1,?
O=C(Cn1ccn2nc(-c3ccc(F)cc3)c(CO)c2c1=O)Nc1ccccc1,4.9,?
CCn1cnnc1CCNC(=O)c1cc(-c2ccc(C)cc2)nc2ccccc12,8.8,28.2µM*
c1ccc(-c2noc(-c3cncnc3NCC3CCCCC3)n2)cc1,-6.8,28.2µM*
COc1ccc(-c2cccc(CCOc3cnc4c(ccn4CC(=O)O)c3)c2)c(C)c1,-17.6,39.8µM*
COCc1cc(=O)n(CC(=O)Nc2ccc(Br)cc2)c(N2CCOCC2)n1,11.2,i
SMILES,IP6K1 inhibitor,KDM5B inhibitor
COc1ccc(CNC(=O)CSc2ncc3c(n2)-c2cc(Cl)ccc2N(Cc2ccccc2)S3(=O)=O)cc1OC,-8.4,i
O=C(Nc1ccc(Cl)cc1)C1CCCN(c2ncnc3nc[nH]c23)C1 (configuration not stated),.,i
COc1ccc(-c2ccnc3nc(CCC4CCCC4)nn23)cc1OC,-6.1,12.6µM*
Cn1nccc1-c1cc2c(cn1)CN(Cc1ccncc1)CCN2,-10.1,35.5µM*
O=C(O)c1cc(Cl)ccc1Br,.,i
CCN1C(=O)CCC2(C(=O)NCCN(C)C3CCCCC3)CCCC=C12 (configuration not stated),-6.9,i
O=C(c1n[nH]c2c1CCCC2)N1CCc2c(nc3cc(-c4ccccc4)[nH]n3c2=O)C1,48.1,15.8µM*
COCCCNC(=O)c1ccc2c(c1)n(Cc1cccc(F)c1)c(=O)c1ccnn12,14.7,28.2µM*
CC(C)C(C(=O)NC(C)C1CC2CCC1C2)c1ccc(Cl)cc1 (configuration not stated),.,i
N#Cc1ccc(CS(=O)(=O)Cc2ccccc2F)cc1,.,i
COc1ccc(Nc2ccnc(N3CCC(NC(=O)c4ccccc4F)CC3)n2)cc1,11.5,.
COc1ccc(-c2nnc3ccc(NC(C)C)nn23)nc1,-9.5,?
Cn1cccc1CN1CCC2CC(=O)NCCC2C1 (configuration not stated),1.3,100µM*
O=C(c1ccccc1)N1CCn2c(nn(-c3ccc(C(F)(F)F)cc3)c2=O)C1,6.6,?
COc1ccc(Cl)cc1NC(=O)c1ccc(F)c(S(=O)(=O)N2CCCC2)c1,.,i
Fc1cc(Br)ccc1NC(=S)NCc1cccs1,.,i
CC(C)c1noc(-c2cccn3c(CNC(=O)COc4ccc(F)cc4)nnc23)n1,-2.4,?
CC1(C)CNC(=O)c2nc(CCSCc3ccco3)[nH]c2C1,-5.1,i
Cc1ccccc1CSc1nc2nccnc2c(=O)n1Cc1ccc2c(c1)OCO2,.,i
c1ccc2c(c1)ccc1n[nH]nc12,.,i
CC(C)c1noc(-c2cccn3c(CNC(=O)c4ccc(F)cc4Cl)nnc23)n1,-1.3,25.1µM*
COc1ccc(NC(=O)C(C)(C)C)cc1Cl,.,i
CCn1nc(C(=O)OCC(=O)c2cc(C)n(CCC(C)C)c2C)c2ccccc2c1=O,.,i
O=C(NCCc1cnc[nH]1)c1ccc(-c2ncc3cnc(-c4cccc(F)c4)cn23)cc1,-3.3,?
COc1ccccc1C(=O)N1CCn2c(nn(-c3ccc(C(F)(F)F)cc3)c2=O)C1,-1.5,79.4µM*
SMILES,IP6K1 inhibitor,KDM5B inhibitor
O=C(O)c1cc2c(s1)CN(C1CCCC1)C2,-8.3,i
CN1CCN(c2cc(N3CC[C@H](CO)[C@H](O)C3)nc(N)n2)CC1,-6.9,i
COc1ccc(Nc2ccnc(N3CCC(NC(=O)Cc4ccc(F)cc4)CC3)n2)cc1,-5.4,.
COCC(=O)Nc1ccc(-c2c(-c3cccc(OC)c3)nn(-c3ccccc3)c2OC(C)=O)cc1,15.1,28.2µM*
O=C(c1noc(-c2ccc(F)cc2)n1)N1CCN(c2ccccc2)CC1,-16.4,?
COCc1nc2nccc(-c3cccs3)n2n1,5.3,i
COc1ccc(-c2ccc(C(=O)NCc3cccc(F)c3)c(Cl)c2)nn1,-1.8,.
COc1cccc(-c2ccc(CN3CCCC(NC(=O)c4ccccc4Cl)C3)cc2)c1 (configuration not stated),-0.1,.
Clc1ccccc1-c1nc(CSc2nnc(C3COc4ccccc4O3)o2)no1 (configuration not stated),.,i
Cc1noc(C)c1[S+](=O)([O-])N1CC2(C1)NC(=O)c1ccccc1O2,-4.3,i
C#CCNC(=O)C1CCN(c2nccc(Nc3ccccc3Cl)n2)CC1,11.5,.
Nc1nc(CN2CCN(C(=O)c3cc(Cl)cc(Cl)c3)CC2)nc2ccccc12,.,i
O=C(NCc1cccnc1)c1nc(-c2cccc(C(F)(F)F)c2)c2ccccn12,29.3,?
CC(=O)Nc1cccc(-c2nc(-c3c(C)noc3C)cc3c2cc(C)n3CCN(C)C)c1,-5.9,i

# Screens as filed in PubChem BioAssay.
